Rows were chosen to be rich in hits. Some 10% of all compounds tested hit in one or more screens of this group.
BAZ2B block = inhibitors of human BAZ2B bromodomain. Potency, µM (highest dose often 114 µM), for inactives: at the top dose activity change, negative = inhibition, most hits filed as inhibitors. AlphaScreen BAZ2B-H3K14Ac peptide displacement. actives 4.4% (n = 360,000); also: potency is read from the fitted curve at half-maximal effect; % is scaled to controls: 0 for no effect and ±100 for the full control effect; nearly all actives have a fitted effect of over 60% in size
Target sequence (Q9UIF8 whole entry, looked up): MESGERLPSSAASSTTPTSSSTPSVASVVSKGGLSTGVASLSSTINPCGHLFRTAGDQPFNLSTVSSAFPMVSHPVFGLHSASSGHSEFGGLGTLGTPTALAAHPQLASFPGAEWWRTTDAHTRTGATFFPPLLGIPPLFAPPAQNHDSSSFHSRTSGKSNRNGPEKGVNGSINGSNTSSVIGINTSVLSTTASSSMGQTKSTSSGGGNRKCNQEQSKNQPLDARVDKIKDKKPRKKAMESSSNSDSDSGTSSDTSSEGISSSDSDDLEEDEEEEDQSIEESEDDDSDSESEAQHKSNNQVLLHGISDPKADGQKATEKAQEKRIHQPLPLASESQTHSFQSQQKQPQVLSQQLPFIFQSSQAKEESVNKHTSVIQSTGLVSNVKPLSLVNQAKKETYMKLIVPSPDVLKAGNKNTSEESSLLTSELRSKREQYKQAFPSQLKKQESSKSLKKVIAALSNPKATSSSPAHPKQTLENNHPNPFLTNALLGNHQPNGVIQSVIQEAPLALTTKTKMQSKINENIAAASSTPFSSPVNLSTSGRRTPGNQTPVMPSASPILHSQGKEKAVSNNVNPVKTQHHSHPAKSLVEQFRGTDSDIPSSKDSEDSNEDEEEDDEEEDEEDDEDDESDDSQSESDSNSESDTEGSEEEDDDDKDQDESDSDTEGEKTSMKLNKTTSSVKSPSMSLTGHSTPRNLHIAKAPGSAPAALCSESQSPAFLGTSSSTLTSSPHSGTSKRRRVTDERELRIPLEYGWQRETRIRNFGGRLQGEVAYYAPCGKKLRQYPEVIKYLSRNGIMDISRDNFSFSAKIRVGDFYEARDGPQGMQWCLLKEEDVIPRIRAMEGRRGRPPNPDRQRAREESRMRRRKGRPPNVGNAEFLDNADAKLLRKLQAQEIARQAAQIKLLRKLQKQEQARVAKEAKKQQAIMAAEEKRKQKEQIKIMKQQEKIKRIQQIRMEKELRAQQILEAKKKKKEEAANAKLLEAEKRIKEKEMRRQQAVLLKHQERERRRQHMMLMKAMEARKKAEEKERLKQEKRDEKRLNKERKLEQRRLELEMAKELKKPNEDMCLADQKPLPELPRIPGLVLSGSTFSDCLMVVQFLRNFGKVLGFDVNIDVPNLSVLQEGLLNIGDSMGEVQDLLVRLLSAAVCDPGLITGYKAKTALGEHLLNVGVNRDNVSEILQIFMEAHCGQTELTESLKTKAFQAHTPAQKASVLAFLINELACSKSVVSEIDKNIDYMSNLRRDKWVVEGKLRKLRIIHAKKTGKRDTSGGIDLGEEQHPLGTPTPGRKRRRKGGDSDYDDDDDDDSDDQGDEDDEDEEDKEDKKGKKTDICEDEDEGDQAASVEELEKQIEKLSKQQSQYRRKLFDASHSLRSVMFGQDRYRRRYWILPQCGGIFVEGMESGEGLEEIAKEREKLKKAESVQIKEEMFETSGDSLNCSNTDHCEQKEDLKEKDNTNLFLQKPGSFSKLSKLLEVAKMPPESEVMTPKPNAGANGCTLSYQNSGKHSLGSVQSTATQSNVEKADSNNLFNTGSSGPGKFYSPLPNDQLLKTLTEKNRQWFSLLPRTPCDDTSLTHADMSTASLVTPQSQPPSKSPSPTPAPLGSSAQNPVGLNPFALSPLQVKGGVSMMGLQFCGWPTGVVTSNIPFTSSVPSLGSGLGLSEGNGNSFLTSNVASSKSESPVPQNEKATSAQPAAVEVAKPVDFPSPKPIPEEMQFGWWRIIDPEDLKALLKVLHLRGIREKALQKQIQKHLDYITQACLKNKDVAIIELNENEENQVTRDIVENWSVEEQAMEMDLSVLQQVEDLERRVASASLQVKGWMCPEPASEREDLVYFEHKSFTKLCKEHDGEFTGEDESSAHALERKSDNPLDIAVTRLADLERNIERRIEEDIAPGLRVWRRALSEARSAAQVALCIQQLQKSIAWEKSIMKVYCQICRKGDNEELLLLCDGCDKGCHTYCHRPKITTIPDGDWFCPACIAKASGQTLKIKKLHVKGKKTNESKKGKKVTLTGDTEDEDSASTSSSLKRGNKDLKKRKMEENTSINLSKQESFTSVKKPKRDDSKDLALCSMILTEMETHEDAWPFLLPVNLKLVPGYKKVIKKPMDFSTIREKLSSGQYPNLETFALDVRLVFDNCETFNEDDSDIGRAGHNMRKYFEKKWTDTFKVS
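BAZ2B 50 nM plus b-H3(5-23)K14Ac 50 nM, PBS pH 7.4/0.01% Tween-20, 30 min RT; compound added (max 110 uM), 30 min RT; streptavidin donor/Ni-chelate acceptor beads 10 ug/mL final, 20 min dark; AlphaScreen read.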
CtBP-E1A inh = blocks the CtBP interaction with E1A | AlphaScreen GST-E1A/His-CtBP binding, 1536-well; active compounds read low | activity change, % (test concentration not listed) | actives 0.49% (n = 340,000); in the data active = activity change below about -65%; inconclusive = mostly about -30% to -63%; also: % is scaled to controls: 0 for no effect and ±100 for the full control effect
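Steps: dispense buffer (Tris pH 8.0, NaCl 300 mM, TCEP 1 mM, BSA, Tween 20); add 5X protein mix (GST-E1A, His-CtBP, 125 nM each); pin 23 nL compound; 2 h at 37 °C, dark; add 5X beads (50 ug/mL); 1 h; read.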
JMJD2A Tudor = inhibitors of human JMJD2A Tudor domain; O75164; AlphaScreen JMJD2A-Tudor / H3K4me3 peptide binding; Potency, µM (doses to about 114 µM), without a hit: at the top dose activity change, negative = inhibition, most hits filed as inhibitors; actives 4.4% (n = 390,000); AID 504339; also: potency is read from the fitted curve at half-maximal effect; % is scaled to controls: 0 for no effect and ±100 for the full control effect; nearly all actives have a fitted effect of over 50% in size
G9a block = G9a (human) methyltransferase inhibition; Q96KQ7; G9a H3K9 monomethylation, AlphaScreen, 2 h; Potency, µM (top dose mostly 102 µM), for inactives: at the top dose activity, negative = inhibition, most hits filed as inhibitors; actives 8.8% (n = 350,000); also: potency is read from the fitted curve at half-maximal effect; % is scaled to controls: 0 for no effect and ±100 for the full control effect; nearly all actives have a fitted effect of over 75% in size
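Chemiluminescent proximity detection of H3K9 monomethylation, read after 10 min bead incubation in the dark. Reaction: 20 nM G9a, 500 nM biotin-H3K9 peptide, 20 uM SAM cofactor, 2 h, room temperature, following 15 min enzyme-compound preincubation.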
Six1-Eya2 inh = inhibitors of human Six1/Eya2 interaction. AlphaScreen GST-Six1/His-Eya2 binding, biochemical; active compounds read low. activity change, % (concentration not given with the values). actives 0.56% (n = 360,000). AID 651725; in the data active = activity change below about -65%; inconclusive = mostly about -30% to -63%; also: % is scaled to controls: 0 for no effect and ±100 for the full control effect
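AlphaScreen luminescence read after one hour at 37 °C in darkness. Pin-transferred compounds met GST-Six1 and His-Eya2 protein (5X stock 250 nM/500 nM) plus glutathione donor and Ni-chelate acceptor beads (5X, 50 ug/mL).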
HP1b binding inh = blocks HP1-beta chromodomain binding to methylated histone tails. AlphaScreen HP1-beta / biotin-H3K9me3 peptide binding. Potency, µM (titrated, usually from 114 µM), for inactives: at the highest dose activity change, negative = inhibition, most hits filed as inhibitors. actives 0.56% (n = 390,000); also: potency is read from the fitted curve at half-maximal effect; nearly all actives have a fitted effect of over 70% in size
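AlphaScreen: HP1-beta (50 nM) preformed 30 min with biotin-H3(1-18)K9me3 peptide (50 nM) in PBS pH 7.4, 0.01% Tween-20. Compound added for 30 min at RT, then streptavidin donor/nickel chelate acceptor beads (10 ug/mL) for 30 min.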
An asterisk follows results filed as active; ! = a repeat was not active; [ ] = dose if it differs, or a comment. Unless noted, calls follow the shape of the dose curve; as a rule, active = well fitted inhibition curve with a large enough effect; inconclusive = small, poorly fitted or top-dose-only effect; inactive = no such curve, though single readings can be large or run the other way.

What do the screens show for `O=[N+]([O-])c1ccc(N2CCN(Cc3ccc([N+](=O)[O-])o3)CC2)cc1`?
BAZ2B block: 31.6µM*; CtBP-E1A inh: 2.2; JMJD2A Tudor: 20µM*; G9a block: inconclusive; Six1-Eya2 inh: 5.1; HP1b binding inh: inconclusive

How did CN1CCCC(OC(=O)c2ccc(S(=O)(=O)N(C)C)cc2)C1 (centres undefined) do in these assays?
BAZ2B block: -16.1%; JMJD2A Tudor: 8.4%; G9a block: -43.3%; Six1-Eya2 inh: 0.6; HP1b binding inh: 63.9%

How did COC(=O)c1ccc(C2c3c(oc4ccc(C)cc4c3=O)C(=O)N2Cc2ccc3c(c2)OCO3)cc1 (centres undefined) do in these assays?
BAZ2B block: -5.6%; JMJD2A Tudor: -12.4%; G9a block: 0.5%[59 µM]; HP1b binding inh: -0.1%

Results for [N-]=[N+]=CC(=O)CC(c1ccccc1)N1C(=O)c2ccccc2C1=O (centres undefined) ?
BAZ2B block: 31.6µM*; CtBP-E1A inh: -13.4; JMJD2A Tudor: 50.1µM*; G9a block: inconclusive; Six1-Eya2 inh: -17.3; HP1b binding inh: 17.5%

What do the screens show for `COCCSc1ccccc1C(=O)NCc1ccc2c(c1)OCO2`?
BAZ2B block: -0.2%; CtBP-E1A inh: 6.8; JMJD2A Tudor: -28.7%; G9a block: inconclusive; Six1-Eya2 inh: 3.4; HP1b binding inh: 31.9%

How did CCCNC(=O)CN1C(=O)COc2ccc(S(=O)(=O)N3CCC(C)CC3)cc21 do in these assays?
BAZ2B block: 2.9%; JMJD2A Tudor: 7.9%; G9a block: -0.3%[59 µM]; HP1b binding inh: 33.6%

What do the screens show for `CCN1CCN(c2ccc(NC(=O)c3ccccc3F)cc2Cl)CC1`?
BAZ2B block: inconclusive; CtBP-E1A inh: 5.4; JMJD2A Tudor: -23.3%; G9a block: 3.6%[59 µM]; Six1-Eya2 inh: 1.6; HP1b binding inh: 11.5%

Results for O=C1NC(=S)NC(=O)C1=Cc1ccccc1C(=O)O ?
CtBP-E1A inh: 1.6; JMJD2A Tudor: 25.1µM*; Six1-Eya2 inh: -7.9; HP1b binding inh: -19.5%

Results for CCCCC[C@H](O)/C=C/C1=C(C/C=C\CCCC(=O)O)C(=O)CC1 ?
G9a block: 30.7%[59 µM]

Results for CC(Sc1nnc(N)s1)c1ccccc1Cl (centres undefined) ?
BAZ2B block: -1.2%; CtBP-E1A inh: 4.3; JMJD2A Tudor: -3.5%; G9a block: 39.8µM*; Six1-Eya2 inh: 0.4; HP1b binding inh: 89.6%

How did COc1ccccc1NS(=O)(=O)c1cc(N)ccc1N1CCCC1 do in these assays?
CtBP-E1A inh: -2.5; JMJD2A Tudor: inconclusive; Six1-Eya2 inh: -17.7; HP1b binding inh: 14.1µM*

How did C#CCOCCOCCOCCNc1nc(N2CCN(C(=O)CCCCCCCCCCNC(=O)[C@H]([C@@H](C)CC)n3cc(CCCCN=C(N)N)nn3)CC2)nc(N2CCN(C(=O)CCCCCCCCCCNC(=O)[C@H](CCCN=C(N)N)n3cc(C[C@@H](C)CC)nn3)CC2)n1 do in these assays?
BAZ2B block: 50.1µM*; G9a block: 2.1%[2.33 µM]

Results for CCCCN(C)C(=O)c1ccc(S(=O)(=O)N2CCOCC2)cc1 ?
BAZ2B block: -4.4%; CtBP-E1A inh: 8.2; JMJD2A Tudor: -3.0%; G9a block: -0.3%[59 µM]; Six1-Eya2 inh: 9.3; HP1b binding inh: 10.8%

What do the screens show for `CCN(CC)c1ccc(NC(=O)CCCOc2cccc(C)c2)cc1`?
BAZ2B block: 0.7%; CtBP-E1A inh: inconclusive; JMJD2A Tudor: 10µM*; G9a block: 8.7%; Six1-Eya2 inh: inconclusive; HP1b binding inh: inconclusive

What do the screens show for `COc1ccc(N2CCN(C(=O)CCCC(=O)c3ccccc3)CC2)cc1`?
BAZ2B block: inconclusive; CtBP-E1A inh: -3.8; JMJD2A Tudor: -22.1%; G9a block: -13.8%; Six1-Eya2 inh: -15.6; HP1b binding inh: 17.1%

Results for Cc1nn(Cc2ccccc2)c(C)c1NC(=O)CCCn1nc([N+](=O)[O-])c(Cl)c1C ?
BAZ2B block: 8.2%; CtBP-E1A inh: -5.2; JMJD2A Tudor: 39.8µM*; G9a block: 22.5%; Six1-Eya2 inh: 11.9; HP1b binding inh: 12.7%

What do the screens show for `CCn1c2c(c(=O)n3ncc(C(=O)N4CCN(c5ccc(C(C)=O)cc5)CC4)c13)CN(Cc1ccc(OC)cc1)CC2`?
BAZ2B block: -24.6%; JMJD2A Tudor: -33.5%; G9a block: 1.6%[59 µM]; HP1b binding inh: 35.8%[57 µM]

What do the screens show for `O=C(O)c1ccc(N/N=C/c2cn(Cc3ccccc3F)c3ccccc23)cc1`?
BAZ2B block: 39.8µM*; CtBP-E1A inh: 0.1; JMJD2A Tudor: 56.2µM*; G9a block: 1.9%[12.7 µM]; Six1-Eya2 inh: -5.6; HP1b binding inh: -16.0%

How did Nc1nonc1C(=O)N/N=C/c1cc(Br)ccc1O do in these assays?
BAZ2B block: 7.94µM*; CtBP-E1A inh: -92.2*; JMJD2A Tudor: 17.8µM*; G9a block: inconclusive; Six1-Eya2 inh: -93.1*; HP1b binding inh: 36.9%

Results for O=[N+]([O-])c1cccc(CN2CCN(c3ncccn3)CC2)c1 ?
BAZ2B block: inconclusive; CtBP-E1A inh: 5.0; JMJD2A Tudor: 2.24µM*; G9a block: 11.2µM*; Six1-Eya2 inh: 10.2; HP1b binding inh: inconclusive

How did Cc1cccc(C)c1NC(=O)CSc1nccn1C do in these assays?
BAZ2B block: -18.9%; JMJD2A Tudor: -3.0%; G9a block: 8.8%[59 µM]; HP1b binding inh: 26.3%

Results for Cc1cc(OCC(O)CN2CCN(c3cccc(Cl)c3)CC2)ccc1Cl (centres undefined) ?
BAZ2B block: -13.4%; JMJD2A Tudor: 79.4µM*; G9a block: -9.2%[59 µM]; HP1b binding inh: 5.7%

How did N#CCc1ccc(OC(=O)c2cccnc2Cl)cc1 do in these assays?
CtBP-E1A inh: 0.0; JMJD2A Tudor: -3.4%; Six1-Eya2 inh: 0.6; HP1b binding inh: -9.2%

How did CCOc1cc(C(=O)CCC(=O)OCC(=O)Nc2ccc(F)cc2)ccc1O do in these assays?
BAZ2B block: 15.1%; CtBP-E1A inh: 1.9; JMJD2A Tudor: -11.0%; G9a block: -7.8%; Six1-Eya2 inh: 2.7; HP1b binding inh: 22.2%

What do the screens show for `Cc1cccc(N2CCN(C(=S)c3ccc(-c4ccccc4[N+](=O)[O-])o3)CC2)c1`?
BAZ2B block: 10µM*; CtBP-E1A inh: 0.3; JMJD2A Tudor: 8.91µM*; G9a block: 11.2µM*; Six1-Eya2 inh: inconclusive; HP1b binding inh: 15.8µM*

Results for COc1ccccc1C1C(C#N)=C(N)Oc2cc(C)n(Cc3ccccn3)c(=O)c21 (centres undefined) ?
BAZ2B block: inconclusive; CtBP-E1A inh: 2.3; JMJD2A Tudor: -15.7%; G9a block: 35.5µM*; Six1-Eya2 inh: 1.9; HP1b binding inh: 22.6%

High-throughput results deposited in PubChem by National Center for Advancing Translational Sciences (NCATS).
